Assays:
Test in all cases: PBM binding z-score (relative to random genomic background probes); higher = stronger binding; sequences stand for … in GC…GCGATTGACAGCGTAGAATGAAGG
[1] = tested on: FXR:RXRa (NR concentration 270 nM, RXRa partner concentration 90 nM)
How it was run: (§1)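 Ligand-free nuclear receptor dimers were bound for 1 h to custom Agilent 4×180K protein-binding microarrays. Detection used antibodies against each partner (one per run). Binding z-scores rest on regression-normalized fluorescence, with random background probes as the reference.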

[2] = tested on: LXRa:RXRa (NR concentration 270 nM, RXRa partner concentration 90 nM)
How it was run: as §1

[3] = tested on: LXRa homodimer (NR concentration 270 nM)
How it was run: as §1

[4] = tested on: LXRb:RXRa (NR concentration 270 nM, RXRa partner concentration 90 nM)
How it was run: as §1

[5] = tested on: LXRb homodimer (NR concentration 270 nM)
How it was run: as §1

[6] = tested on: PPARa:RXRa (NR concentration 270 nM, RXRa partner concentration 90 nM)
How it was run: as §1

[7] = tested on: PPARg:RXRa (NR concentration 180 nM, RXRa partner concentration 90 nM)
How it was run: as §1

[8] = tested on: PPARg:RXRa 270nM:90nM, anti-RXR (NR concentration 270 nM, RXRa partner concentration 90 nM)
How it was run: as §1

[9] = tested on: PPARg:RXRa 30nM:10nM, anti-RXR (NR concentration 30 nM, RXRa partner concentration 10 nM)
How it was run: as §1

[10] = tested on: PPARg:RXRa 90nM:30nM, anti-RXR (NR concentration 90 nM, RXRa partner concentration 30 nM)
How it was run: as §1

[11] = tested on: PPARg:RXRa DBDmut IVT, anti-RXR (DBD mutation: RXRa K156A/R161A, NR concentration 270 nM, RXRa partner concentration 90 nM)
How it was run: as §1

[12] = tested on: PPARg:RXRa IVT, anti-PPARg (NR concentration 270 nM, RXRa partner concentration 90 nM)
How it was run: as §1

[13] = tested on: PPARg DBDmut:RXRa IVT, anti-PPARg (DBD mutation: PPARg1 K132A/R137A, NR concentration 270 nM, RXRa partner concentration 90 nM)
How it was run: as §1

[14] = tested on: PPARg DBDmut IVT, anti-PPARg (DBD mutation: PPARg1 K132A/R137A, NR concentration 270 nM)
How it was run: as §1

[15] = tested on: PPARg homodimer (NR concentration 180 nM)
How it was run: as §1

[16] = tested on: PXR:RXRa (NR concentration 270 nM, RXRa partner concentration 90 nM)
How it was run: as §1

[17] = tested on: PXR homodimer (NR concentration 270 nM)
How it was run: as §1

[18] = tested on: RARa:RXR (NR concentration 270 nM, RXRa partner concentration 90 nM)
How it was run: as §1

[19] = tested on: RARa homodimer (NR concentration 270 nM)
How it was run: as §1

[20] = tested on: RARb:RXRa (NR concentration 270 nM, RXRa partner concentration 90 nM)
How it was run: as §1

Row | Sequence | PBM binding z-score [1] | PBM binding z-score [2] | PBM binding z-score [3] | PBM binding z-score [4] | PBM binding z-score [5] | PBM binding z-score [6] | PBM binding z-score [7] | PBM binding z-score [8] | PBM binding z-score [9] | PBM binding z-score [10] | PBM binding z-score [11] | PBM binding z-score [12] | PBM binding z-score [13] | PBM binding z-score [14] | PBM binding z-score [15] | PBM binding z-score [16] | PBM binding z-score [17] | PBM binding z-score [18] | PBM binding z-score [19] | PBM binding z-score [20]
1 | CGAACGAGGGCGTGAGTTGATAGCAAATGCCGAT | -0.128 | -0.241 | -0.781 | -0.468 | -0.878 | 0.0145 | 0.401 | 0.0824 | -0.205 | -0.084 | 0.665 | 0.126 | -0.548 | -1.21 | -0.313 | -0.163 | -0.37 | -0.268 | -0.533 | 0.442
2 | GCTATTAGTTGAAGGGGCAACCGAATGATTCTCG | -0.0427 | -0.304 | -0.118 | 0.151 | -0.16 | 0.84 | 0.924 | 2.1 | 0.49 | 1.65 | 0.421 | -0.0967 | -0.209 | 0.191 | 1.03 | -0.209 | -0.028 | 0.0521 | 0.778 | 0.759
3 | TCTCGGAGGACACGACAGGTCAGAGCTCGACATC | 1.13 | 1.51 | 0.823 | 0.827 | -0.505 | 1.4 | 0.559 | 1.1 | 2.11 | 1.5 | 0.919 | 0.745 | 0.0844 | -0.496 | 0.53 | 1.27 | -0.142 | 1.6 | 0.0819 | 2.62
4 | GGAACGAGGGCAGTCGAGTTGATAGCATGGCGAT | 0.203 | -0.214 | -0.72 | -0.752 | -1.02 | 0.405 | 0.453 | -0.213 | -0.485 | -0.457 | 2.24 | 1.29 | -0.319 | -0.59 | -0.872 | 1.83 | -0.252 | -0.0532 | -0.989 | 1.77
5 | TCATATAGGTAATACATGTGAAAGTCGGCATCTA | 0.838 | 1.1 | 0.394 | 0.937 | 0.272 | 1.43 | 1.42 | 2.35 | 3.69 | 3.13 | 3.84 | 2.56 | 1.65 | 1.42 | 0.451 | 0.682 | 0.0389 | 1.03 | 0.882 | 0.439
6 | CCTACTGGGCCATCAGGTCATTGAGATCAACGTT | 1.65 | 1.44 | 1.22 | 1.45 | -0.336 | 2.93 | 3.04 | 3.58 | 1.41 | 3.12 | 4.42 | 4.78 | 0.317 | 0.581 | 1.13 | 2.08 | 2.14 | 2.31 | -0.158 | 2.22
7 | TCAGACAGGTGAAGGTAACTTAGGTACGCAGTCG | 1.16 | 2.01 | -0.079 | 1.41 | -0.0603 | 1.46 | 0.846 | 2.45 | 4.08 | 3.11 | 2.71 | 1.37 | 0.399 | 0.159 | 1.08 | 0.989 | 0.206 | 1.27 | 0.365 | 1.15
